Experiment [1] has as its system guinea pig Atrionatriuretic Peptide Receptor A (ANPA), gene 100135578. Briefly: NVS_GPCR_gANPA: NovaScreen (NVS) G Protein-Coupled Receptor Assay for guinea pig Atrionatriuretic Peptide Receptor A (ANPA) (AID 2283291). In short, it runs like this:
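Radioligand binding to guinea pig cerebellar membranes was measured after 1 h by filter-based scintillation counting. Chemicals were tested in duplicate at 25 uM, with hits run in concentration-response to a maximum of 50 uM. Binding loss was fitted against DMSO.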

Experiment [2] concerns the target human Opioid Receptor Delta 1 (Opiate D1), OPRD1 (gene 4985) (UniProt P41143). Description: NVS_GPCR_hOpiate_D1: NovaScreen (NVS) G Protein-Coupled Receptor Assay for human Opioid Receptor Delta 1 (Opiate D1) (AID 2283280). In short, it runs like this:
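Radioligand displacement on membranes from CHO cells expressing the receptor, read by filter scintillation counting 1 h after dosing. Duplicate single-point screen at 25 uM, then concentration series for actives; loss of signal versus DMSO.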

Experiment [3] deals with human Orphanin, Opioid Related Nociceptin Receptor 1 (ORL1), OPRL1 (gene 4987) (UniProt P41146). Description: NVS_GPCR_hORL1: NovaScreen (NVS) G Protein-Coupled Receptor Assay for human Orphanin, Opioid Related Nociceptin Receptor 1 (ORL1) (AID 2283283). In short, it runs like this:
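Filter-based radioligand displacement with receptor extracted from HEK293 cells, read 1 hour after dosing by scintillation counting. Duplicate single-point screen at 25 uM; qualifying chemicals then run in concentration-response to 50 uM, analysed relative to DMSO.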

Experiment [4] has as its target mouse Cholecystokinin, CCK1 Receptor (CCKA), Cckar (gene 12425) (UniProt O08786). Description: NVS_GPCR_mCCKAPeripheral: NovaScreen (NVS) G Protein-Coupled Receptor Assay for mouse Cholecystokinin, CCK1 Receptor (CCKA) (AID 2283285). Summed up: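 Radioligand competitive displacement on mouse pancreatic membranes, 2 h incubation; filter-based scintillation counting, loss of signal versus DMSO. Single-concentration screen at 25 uM in duplicate, actives retested in concentration-response up to 50 uM.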

For experiment [5], the target named is mouse Cholecystokinin, CCK2 Receptor (CCKB), Cckbr (gene 12426) (UniProt P56481). Briefly: NVS_GPCR_mCKKBCentral: NovaScreen (NVS) G Protein-Coupled Receptor Assay for mouse Cholecystokinin, CCK2 Receptor (CCKB) (AID 2283293). In short, it runs like this:
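Radioligand displacement binding on mouse forebrain membranes, 2 h exposure, filter-based scintillation counting. Primary screen in duplicate at 25 uM; actives (e.g. ≥30% inhibition) retested in concentration-response up to 50 uM; loss of binding signal relative to DMSO.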

The target of experiment [6] is guinea pig Serotonin, 5-Hydroxytryptamine Receptor 4 (5HT4), HTR4 (gene 100135548) (UniProt O70528). Briefly: NVS_GPCR_g5HT4: NovaScreen (NVS) G Protein-Coupled Receptor Assay for guinea pig Serotonin, 5-Hydroxytryptamine Receptor 4 (5HT4) (AID 2283294). Summed up: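 Guinea pig striatal membranes; radioligand competitive displacement, filtration and scintillation counting after 1 h. Primary screen in duplicate at 25 uM; actives then tested in concentration series; loss of binding signal fitted relative to DMSO.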
Chain of guinea pig Serotonin, 5-Hydroxytryptamine Receptor 4 (5HT4), HTR4 (gene 100135548) (O70528 whole entry, looked up): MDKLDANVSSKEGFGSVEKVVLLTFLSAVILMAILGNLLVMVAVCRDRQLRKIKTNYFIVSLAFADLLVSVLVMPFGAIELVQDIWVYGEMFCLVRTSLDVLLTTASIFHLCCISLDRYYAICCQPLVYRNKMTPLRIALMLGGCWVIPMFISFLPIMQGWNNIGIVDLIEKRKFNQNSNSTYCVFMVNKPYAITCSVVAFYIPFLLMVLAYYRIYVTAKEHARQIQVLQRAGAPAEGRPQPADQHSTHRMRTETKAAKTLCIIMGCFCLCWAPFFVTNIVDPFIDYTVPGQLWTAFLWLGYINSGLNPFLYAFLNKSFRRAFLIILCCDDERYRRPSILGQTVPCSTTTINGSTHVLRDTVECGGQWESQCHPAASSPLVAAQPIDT

For experiment [7], the target named is human Neuropeptide Receptor Y1 (NPY1), NPY1R (gene 4886) (UniProt P25929). Briefly: NVS_GPCR_hNPY1: NovaScreen (NVS) G Protein-Coupled Receptor Assay for human Neuropeptide Receptor Y1 (NPY1) (AID 2283276). In short, it runs like this: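 Cell-free radioligand binding using receptor extracted from SK-N-MC cells, 1 h incubation, filter-based scintillation counting. Primary screen single concentration 25 uM in duplicate; actives followed in concentration series. Loss of bound signal scored versus DMSO.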

Experiment [8] concerns the target human Neurokinin, NK2 Receptor, TACR2 (gene 6865) (UniProt P21452). Briefly: NVS_GPCR_hNK2: NovaScreen (NVS) G Protein-Coupled Receptor Assay for human Neurokinin, NK2 Receptor (AID 2283278).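 Note: actives reduce bound radioligand signal relative to DMSO baseline.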 In short, it runs like this: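 Radioligand binding on membranes from CHO cells expressing receptor, filter-based scintillation read 4 h after dosing. Initial duplicate screen at 25 uM, actives in concentration series; loss of signal versus DMSO.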

For experiment [9], the system named is 5-hydroxytryptamine receptor 2C (pig). Briefly: NVS_GPCR_p5HT2C: NovaScreen (NVS) G Protein-Coupled Receptor Assay for pig Serotonin, 5-Hydroxytryptamine Receptor 2C (5HT2C) (AID 2283288). Summed up: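 Pig choroid plexus membranes; radioligand competitive binding, filter-based scintillation counting, read 1 h after dosing. Primary screen in duplicate at 25 uM; actives then run as concentration series; loss of signal versus DMSO baseline.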

The target in experiment [10] is human Vasopressin 1A Receptor (V1A), AVPR1A (gene 552) (UniProt P37288). Briefly: NVS_GPCR_hV1A: NovaScreen (NVS) G Protein-Coupled Receptor Assay for human Vasopressin 1A Receptor (V1A) (AID 2283284). Summed up:
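Cell-free radioligand displacement on human platelet preparations, 1.5 h incubation, filter-based scintillation counting. Chemicals first tested in duplicate at 25 uM; actives then run in concentration-response up to 50 uM, loss of signal fitted against DMSO.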

Experiment [11] addresses rat Serotonin, 5-Hydroxytryptamine Receptor 1 (5HT1), Non-Selective Binding, Htr1a (gene 24473) (UniProt P19327). Briefly: NVS_GPCR_r5HT1_NonSelective: NovaScreen (NVS) G Protein-Coupled Receptor Assay for rat Serotonin, 5-Hydroxytryptamine Receptor 1 (5HT1), Non-Selective Binding (AID 2283286). Summed up:
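Rat cortical membranes, radioligand displacement, 1 h incubation, read by filter scintillation. Primary screen in duplicate at 25 uM. Hits (e.g. ≥30% inhibition) went to concentration-response up to 50 uM, fitted as loss of binding versus DMSO.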

The target of experiment [12] is rat Serotonin, 5-Hydroxytryptamine Receptor (5HT), Non-Selective Binding, Htr1a (gene 24473) (UniProt P19327). Description: NVS_GPCR_r5HT_NonSelective: NovaScreen (NVS) G Protein-Coupled Receptor Assay for rat Serotonin, 5-Hydroxytryptamine Receptor (5HT), Non-Selective Binding (AID 2283295). In short, it runs like this: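 Radioligand displacement on rat cortical membranes, 1 h incubation, filter-based scintillation counting. Primary duplicates at 25 uM, actives retested in concentration series; loss of signal fitted against DMSO as baseline.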
Chain of rat Serotonin, 5-Hydroxytryptamine Receptor (5HT), Non-Selective Binding, Htr1a (gene 24473) (P19327 whole entry, looked up): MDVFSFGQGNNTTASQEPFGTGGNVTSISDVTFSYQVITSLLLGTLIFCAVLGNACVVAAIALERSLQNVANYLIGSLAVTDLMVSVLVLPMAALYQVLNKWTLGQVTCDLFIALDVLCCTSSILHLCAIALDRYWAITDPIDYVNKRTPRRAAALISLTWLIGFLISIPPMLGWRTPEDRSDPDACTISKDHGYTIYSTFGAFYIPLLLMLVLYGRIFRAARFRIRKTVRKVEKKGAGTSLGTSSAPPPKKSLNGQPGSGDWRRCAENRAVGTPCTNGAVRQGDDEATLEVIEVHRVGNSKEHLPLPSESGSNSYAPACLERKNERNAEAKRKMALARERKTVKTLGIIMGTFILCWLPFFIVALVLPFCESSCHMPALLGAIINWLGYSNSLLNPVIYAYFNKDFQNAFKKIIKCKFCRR

The target in experiment [13] is human Thromboxane A2 Receptor (TXA2), TBXA2R (gene 6915) (UniProt P21731). Briefly: NVS_GPCR_hTXA2: NovaScreen (NVS) G Protein-Coupled Receptor Assay for human Thromboxane A2 Receptor (TXA2) (AID 2283282).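 Note: actives reduce bound radioligand signal relative to DMSO baseline.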 Summed up:
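Cell-free radioligand binding on membrane protein from human platelets; radioligand displacement read by filter-based scintillation counting after 1 h. Primary screen in duplicate at 25 uM, actives then run in concentration series; loss of signal versus DMSO.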

In experiment [14] the test system is rabbit Platelet Activating Factor Receptor (PAF), gene 100354046. Briefly: NVS_GPCR_rabPAF: NovaScreen (NVS) G Protein-Coupled Receptor Assay for rabbit Platelet Activating Factor Receptor (PAF) (AID 2283287). Summed up: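 Rabbit platelet membrane preparation; radioligand displacement read by filter-based scintillation counting 1 h after dosing, loss of signal versus DMSO. Primary screen in duplicate at 25 uM, actives followed up in concentration series.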

Experiment [15] addresses rat Adrenergic, Alpha 1, Non-selective Receptor (Adra1), Adra1a (gene 29412) (UniProt P43140). Description: NVS_GPCR_rAdra1_NonSelective: NovaScreen (NVS) G Protein-Coupled Receptor Assay for rat Adrenergic, Alpha 1, Non-selective Receptor (Adra1) (AID 2283289). In short, it runs like this: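 Rat forebrain membranes; radioligand displacement read by filter-based scintillation counting 1 h after dosing. Primary screen in duplicate at 25 uM; hits (e.g. ≥30% inhibition) rerun as concentration–response to 50 uM max. Fitted versus DMSO.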

Experiment [16] concerns the target Muscarinic acetylcholine receptor M5 (Homo sapiens) (UniProt P08912). Briefly: NVS_GPCR_hM5: NovaScreen (NVS) G Protein-Coupled Receptor Assay for human Muscarinic, M5 Receptor (AID 2283275). Summed up:
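Radioligand displacement on CHO-derived membrane preparations, 1 h, filter-based scintillation counting. Single-concentration duplicate screen at 25 uM; hits (e.g. 30% inhibition) retested in singleton concentration-response up to 50 uM. Loss of binding fitted versus DMSO.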

For experiment [17], the target named is human Neurotensin Receptor (NTS), NTSR1 (gene 4923) (UniProt P30989). Briefly: NVS_GPCR_hNTS: NovaScreen (NVS) G Protein-Coupled Receptor Assay for human Neurotensin Receptor (NTS) (AID 2283279). In short, it runs like this:
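Radioligand displacement on human NTSR1 protein from CHO cells, cell-free, 1 h, filter-based scintillation counting. Primary screen at 25 uM in duplicate; hits rerun in concentration-response up to 50 uM.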

Experiment [18] addresses Neuropeptide Y receptor type 2 (Homo sapiens) (UniProt P49146). Briefly: NVS_GPCR_hNPY2: NovaScreen (NVS) G Protein-Coupled Receptor Assay for human Neuropeptide Receptor Y2 (NPY2) (AID 2283277). In short, it runs like this:
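Radioligand binding on membranes extracted from SK-N-MC cells, cell-free, read 1 h after dosing by filter-based scintillation counting. Loss of signal vs DMSO. Primary screen in duplicate at 25 uM; actives followed up in concentration-response up to 50 uM.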

Results filed as inconclusive are left out. Active and inactive are the calls of the source. Rule for the calls: active = hit-call score of the fitted dose curve at least 0.9, where 1 is the maximum; inconclusive = response in the unintended direction; inactive = score below 0.9.

Chain of mouse Cholecystokinin, CCK1 Receptor (CCKA), Cckar (gene 12425) (O08786 whole entry, looked up): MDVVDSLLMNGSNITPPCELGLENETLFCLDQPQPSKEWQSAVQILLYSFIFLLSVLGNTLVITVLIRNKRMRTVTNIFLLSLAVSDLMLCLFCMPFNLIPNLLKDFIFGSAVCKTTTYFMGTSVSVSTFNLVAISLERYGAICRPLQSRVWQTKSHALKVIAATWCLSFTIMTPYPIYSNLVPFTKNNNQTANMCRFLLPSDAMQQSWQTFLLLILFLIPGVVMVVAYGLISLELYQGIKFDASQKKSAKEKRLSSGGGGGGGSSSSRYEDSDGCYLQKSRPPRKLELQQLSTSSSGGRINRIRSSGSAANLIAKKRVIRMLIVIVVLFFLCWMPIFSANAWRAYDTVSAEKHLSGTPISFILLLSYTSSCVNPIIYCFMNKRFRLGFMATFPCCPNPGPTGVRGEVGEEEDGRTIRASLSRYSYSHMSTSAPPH
Chain of rat Serotonin, 5-Hydroxytryptamine Receptor 1 (5HT1), Non-Selective Binding, Htr1a (gene 24473) (P19327 whole entry, looked up): as the sequence (P19327 whole entry, looked up) above
Chain of human Orphanin, Opioid Related Nociceptin Receptor 1 (ORL1), OPRL1 (gene 4987) (P41146 whole entry, looked up): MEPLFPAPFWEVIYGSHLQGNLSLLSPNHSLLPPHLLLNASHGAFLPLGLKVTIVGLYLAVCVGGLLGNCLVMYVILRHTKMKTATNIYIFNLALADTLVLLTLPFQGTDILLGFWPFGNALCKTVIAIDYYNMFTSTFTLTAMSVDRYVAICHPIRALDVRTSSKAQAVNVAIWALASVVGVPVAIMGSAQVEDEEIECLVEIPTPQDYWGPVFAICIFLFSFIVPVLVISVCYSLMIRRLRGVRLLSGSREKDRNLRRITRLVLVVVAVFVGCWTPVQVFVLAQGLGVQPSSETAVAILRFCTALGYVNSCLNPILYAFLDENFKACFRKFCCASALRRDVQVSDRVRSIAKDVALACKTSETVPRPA
Chain of human Opioid Receptor Delta 1 (Opiate D1), OPRD1 (gene 4985) (P41143 whole entry, looked up): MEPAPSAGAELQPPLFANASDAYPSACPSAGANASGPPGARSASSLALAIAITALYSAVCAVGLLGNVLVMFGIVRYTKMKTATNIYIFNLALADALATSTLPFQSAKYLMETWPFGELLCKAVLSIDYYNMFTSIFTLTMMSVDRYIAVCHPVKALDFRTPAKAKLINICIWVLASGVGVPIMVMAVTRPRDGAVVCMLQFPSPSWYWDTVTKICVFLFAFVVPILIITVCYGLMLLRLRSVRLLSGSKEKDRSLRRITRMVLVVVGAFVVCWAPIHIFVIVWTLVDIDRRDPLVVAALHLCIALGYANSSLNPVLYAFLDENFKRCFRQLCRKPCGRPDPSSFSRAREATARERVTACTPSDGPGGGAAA
Chain of human Neurokinin, NK2 Receptor, TACR2 (gene 6865) (P21452 whole entry, looked up): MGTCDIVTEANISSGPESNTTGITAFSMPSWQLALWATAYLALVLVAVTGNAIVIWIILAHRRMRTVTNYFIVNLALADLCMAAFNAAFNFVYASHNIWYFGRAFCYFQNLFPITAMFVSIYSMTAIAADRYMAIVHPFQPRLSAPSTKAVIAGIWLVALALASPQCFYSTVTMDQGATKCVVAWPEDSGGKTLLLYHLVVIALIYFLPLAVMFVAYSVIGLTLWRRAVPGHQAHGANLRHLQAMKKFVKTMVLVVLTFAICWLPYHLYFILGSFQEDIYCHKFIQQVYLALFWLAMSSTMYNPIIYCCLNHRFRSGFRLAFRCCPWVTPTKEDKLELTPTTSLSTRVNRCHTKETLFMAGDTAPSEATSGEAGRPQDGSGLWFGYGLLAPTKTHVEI
Chain of human Vasopressin 1A Receptor (V1A), AVPR1A (gene 552) (P37288 whole entry, looked up): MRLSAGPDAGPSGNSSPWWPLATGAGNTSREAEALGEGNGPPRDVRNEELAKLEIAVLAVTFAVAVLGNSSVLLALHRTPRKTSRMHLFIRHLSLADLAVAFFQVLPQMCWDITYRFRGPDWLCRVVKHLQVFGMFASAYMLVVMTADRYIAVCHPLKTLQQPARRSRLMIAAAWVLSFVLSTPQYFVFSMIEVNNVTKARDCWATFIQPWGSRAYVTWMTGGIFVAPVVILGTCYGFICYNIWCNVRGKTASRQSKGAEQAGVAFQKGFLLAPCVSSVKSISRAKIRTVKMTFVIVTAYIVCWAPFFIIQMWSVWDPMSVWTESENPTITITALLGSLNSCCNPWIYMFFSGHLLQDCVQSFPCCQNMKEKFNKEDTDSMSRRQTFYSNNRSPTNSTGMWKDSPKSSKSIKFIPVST
Chain of rat Adrenergic, Alpha 1, Non-selective Receptor (Adra1), Adra1a (gene 29412) (P43140 whole entry, looked up): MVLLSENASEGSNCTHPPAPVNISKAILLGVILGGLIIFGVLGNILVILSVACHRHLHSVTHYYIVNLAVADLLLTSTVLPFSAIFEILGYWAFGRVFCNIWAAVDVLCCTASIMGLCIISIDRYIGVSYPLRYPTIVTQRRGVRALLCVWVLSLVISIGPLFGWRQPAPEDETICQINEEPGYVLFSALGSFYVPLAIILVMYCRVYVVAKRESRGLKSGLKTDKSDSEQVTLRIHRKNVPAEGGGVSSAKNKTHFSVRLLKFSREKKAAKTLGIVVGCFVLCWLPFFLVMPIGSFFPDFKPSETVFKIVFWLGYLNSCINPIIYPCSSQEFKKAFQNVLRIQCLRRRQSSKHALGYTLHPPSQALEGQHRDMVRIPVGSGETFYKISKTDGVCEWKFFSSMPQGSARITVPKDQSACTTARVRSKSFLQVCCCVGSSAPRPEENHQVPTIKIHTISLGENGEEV
Chain of mouse Cholecystokinin, CCK2 Receptor (CCKB), Cckbr (gene 12426) (P56481 whole entry, looked up): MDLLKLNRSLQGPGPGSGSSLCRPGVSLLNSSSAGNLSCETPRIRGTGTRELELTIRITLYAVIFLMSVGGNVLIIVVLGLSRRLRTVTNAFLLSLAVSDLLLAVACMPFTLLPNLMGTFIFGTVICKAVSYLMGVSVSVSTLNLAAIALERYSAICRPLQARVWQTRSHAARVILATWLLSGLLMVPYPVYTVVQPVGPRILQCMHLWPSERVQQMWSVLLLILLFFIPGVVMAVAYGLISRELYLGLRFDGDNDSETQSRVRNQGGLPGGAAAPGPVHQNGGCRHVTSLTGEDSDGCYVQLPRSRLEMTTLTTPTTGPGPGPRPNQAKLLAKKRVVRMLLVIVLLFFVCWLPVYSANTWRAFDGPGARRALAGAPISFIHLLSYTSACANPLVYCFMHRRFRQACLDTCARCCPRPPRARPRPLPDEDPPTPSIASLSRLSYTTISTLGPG
Chain of human Neurotensin Receptor (NTS), NTSR1 (gene 4923) (P30989 whole entry, looked up): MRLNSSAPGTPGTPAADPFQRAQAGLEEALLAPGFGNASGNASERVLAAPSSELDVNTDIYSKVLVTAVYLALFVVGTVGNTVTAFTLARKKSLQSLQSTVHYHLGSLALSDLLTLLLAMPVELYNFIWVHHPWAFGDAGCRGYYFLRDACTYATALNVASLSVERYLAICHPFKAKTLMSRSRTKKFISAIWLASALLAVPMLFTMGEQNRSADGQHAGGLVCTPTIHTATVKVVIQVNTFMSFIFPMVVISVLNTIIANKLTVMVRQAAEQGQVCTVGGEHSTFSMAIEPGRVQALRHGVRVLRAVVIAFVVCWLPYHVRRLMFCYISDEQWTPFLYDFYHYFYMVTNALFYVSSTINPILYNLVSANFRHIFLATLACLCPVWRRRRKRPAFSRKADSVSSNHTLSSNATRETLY
Chain of human Thromboxane A2 Receptor (TXA2), TBXA2R (gene 6915) (P21731 whole entry, looked up): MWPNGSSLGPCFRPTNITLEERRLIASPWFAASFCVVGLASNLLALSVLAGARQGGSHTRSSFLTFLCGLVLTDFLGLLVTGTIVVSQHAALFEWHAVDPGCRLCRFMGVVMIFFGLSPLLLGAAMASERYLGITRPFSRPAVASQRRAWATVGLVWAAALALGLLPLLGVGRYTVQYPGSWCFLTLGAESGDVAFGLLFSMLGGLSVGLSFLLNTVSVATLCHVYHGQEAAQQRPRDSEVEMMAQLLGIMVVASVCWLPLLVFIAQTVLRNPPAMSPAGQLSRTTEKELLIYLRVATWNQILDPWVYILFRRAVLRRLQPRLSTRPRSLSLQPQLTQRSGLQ

For `CCNS(=O)(=O)C(F)(F)C(F)(F)C(F)(F)C(F)(F)C(F)(F)C(F)(F)C(F)(F)C(F)(F)F`, the result in experiment [1] was inactive.

On to `CCCCCOC(=O)c1ccccc1C(=O)OCCCCC`, for which the outcome in experiment [2], in experiment [3], in experiment [4], in experiment [5] and in experiment [6] was inactive.

As to `Nc1ccc(N=Nc2ccccc2)cc1`, the call in [2] was inactive.

As a reminder, the AC50 is the concentration at which the activity in the assay is half-maximal. As to `Cc1cccc(N)c1N`, the molecule was classed as inactive in experiment [7] and in experiment [8]. For the same molecule, the AC50 in [9] is 16.8 µM (active).

Regarding `O=[N+]([O-])C(Br)(CO)CO`, the figures for the AC50 in [8], in experiment [3] and in [11] were 1.21 µM (active), 5.41 µM (active) and 32.8 µM (active), respectively. In addition, the molecule was classed as inactive in experiment [10] and in [12].

Consider `N#CC(Br)Br`, for which, in experiment [8], the outcome was inactive.

For the molecule `CC(O)CCO` (configuration not stated), in experiment [10], the molecule was called inactive.

Regarding `O=[N+]([O-])c1ccc(Oc2ccc(Cl)cc2Cl)cc1`, the molecule was called inactive in experiment [8] and in experiment [4].

Turning to `CC(C)(C)C(O)(CCc1ccc(Cl)cc1)Cn1cncn1` (configuration not stated), the values for the AC50 in experiment [8] and in [14] were 13.1 µM (active) and 16.7 µM (active), respectively. In addition, the molecule was called inactive in experiment [13] and in [4].

With `O=C(N[C@H](c1ccccc1)[C@@H]1CN2CCC1CC2)c1c(Cl)ccc(C(F)(F)F)c1Cl`, the AC50 in [8] was 23.9 µM (active); in experiment [3] it was 3.38 µM (active); in experiment [15], 23.6 µM (active); in [12], 37.5 µM (active). Further, the molecule was classed as inactive in experiment [2] and in experiment [11].

`CCOC(=O)[C@]1(c2ccccc2)Oc2ccccc2[C@@H]1N`: the AC50 in [16] is 4.93 µM (active); in experiment [2], 16.5 µM (active); in experiment [11], 1.08 µM (active); in experiment [14] it was 7.6 µM (active); in [9] it was 1.29 µM (active); in [15], 0.184 µM (active). For the same molecule, the AC50 in experiment [6] is 4.94 µM (active); in experiment [12] it was 2.49 µM (active). Further, in experiment [17], the molecule was classed as inactive.

Regarding `CC(C)(O)c1cnn2c(-c3ccc(F)c(-c4c(F)cccc4C#N)c3)cnc2n1`, in experiment [9], the call was inactive.

Consider `COC(=O)Nc1nc2ccccc2[nH]1`, for which the molecule was classed as inactive in experiment [18] and in experiment [9].

For the molecule `Clc1ccc(C(c2ccc(Cl)cc2)C(Cl)Cl)cc1`, in experiment [9], the result was inactive.
